Bioassay records as filed in PubChem BioAssay.
NPC1 promoter act: qHTS Assay for NPC1 Promoter Activators; Huh7 NPC1 promoter luciferase reporter, 24 h; Potency, µM (doses to about 9.22 µM), inactives show at the highest dose activation, hits mostly activators; actives 2.4% (n = 320,000); AID 485313, 2010; note: % of control where 0% means no effect; nearly all actives have a fitted effect of over 60% in size
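Luminescence read-out of NPC1 promoter-driven luciferase in stably transfected Huh7 cells; compounds delivered in DMSO and left 24 h at 37C, 5% CO2, qHTS titration format.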
ELG1 repair inh: qHTS screen for small molecules that inhibit ELG1-dependent DNA repair in human embryonic kidney (HEK293T) cells expressing luciferase-tagged ELG1; actives 2.3% (n = 330,000); HEK293T ELG1-luciferase reporter, luminescence, 16 h; DNA damage induced by 5-fluorouridine; AID 504467, 2011; Potency, µM (top dose mostly 46.1 µM), for inactives: at the top dose activity change, negative = inhibition, most hits filed as inhibitors; note: % is set by controls: 0 for no effect and ±100 for the full control effect; nearly all actives have a fitted effect of over 55% in size
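Overnight (16 hr) co-exposure of 2,000 cells/well to 5-fluorouridine and compound at 37 °C preceded detection. Luciferase was quantified via ONE-Glo luminescence; loss of signal denotes inhibition.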
SMN2 splice up: qHTS Assay for Enhancers of SMN2 Splice Variant Expression; HEK293 SMN2-luciferase splicing reporter, luminescence, 30-36 h; Potency, µM (highest dose often 46.1 µM), for the others: at the highest dose activity change, positive = activation, usual class: activators; actives 2.8% (n = 210,000); AID 1458, 2008; note: % of control where 0% means no effect; nearly all actives have a fitted effect of over 55% in size
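qHTS luciferase splicing reporter: luminescence rises when SMN2 exon 7 is included in transfected HEK293 cells. Compound exposure lasted 30-36 h at 37C, with 4.5 mM final sodium butyrate as control, followed by a ONE-Glo read.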
FLuc modulator: qHTS profiling assay for firefly luciferase inhibitor/activator using purifed enzyme and Km concentrations of substrates (counterscreen for miR-21 project) | Luciferin 4-monooxygenase (Photinus pyralis), P08659 | purified FLuc, Km substrates, luminescence inhibition | Potency, µM (doses to about 57.5 µM), for inactives: at the top dose activity change, negative = inhibition, usual class: inhibitors | actives 6.9% (n = 360,000) | AID 588342, 2011;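 note: plate controls were vehicle for no effect and reference inhibitor for full effect; nearly all actives have a fitted effect of over 55% in size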
Target sequence (P08659 whole entry, looked up): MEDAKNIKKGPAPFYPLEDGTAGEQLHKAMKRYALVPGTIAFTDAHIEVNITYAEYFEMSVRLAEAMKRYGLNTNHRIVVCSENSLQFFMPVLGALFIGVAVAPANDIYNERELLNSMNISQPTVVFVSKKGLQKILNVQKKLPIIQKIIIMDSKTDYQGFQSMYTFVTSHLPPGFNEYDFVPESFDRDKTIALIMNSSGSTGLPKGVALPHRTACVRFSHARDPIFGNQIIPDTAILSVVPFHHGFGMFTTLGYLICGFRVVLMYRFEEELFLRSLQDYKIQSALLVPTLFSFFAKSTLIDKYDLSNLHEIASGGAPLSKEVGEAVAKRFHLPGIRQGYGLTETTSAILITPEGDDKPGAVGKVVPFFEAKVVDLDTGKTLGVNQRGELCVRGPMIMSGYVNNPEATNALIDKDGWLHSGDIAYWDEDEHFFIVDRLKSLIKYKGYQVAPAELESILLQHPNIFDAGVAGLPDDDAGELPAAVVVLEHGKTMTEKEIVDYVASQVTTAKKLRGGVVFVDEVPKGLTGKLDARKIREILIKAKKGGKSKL
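Biochemical qHTS of compounds, final roughly 60 µM downward over six points, against 10 nM purified firefly luciferase using Km concentrations of substrates (10 uM D-luciferin, 10 uM ATP) in Tris acetate pH 7.5 buffer; luminescence output.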
Rab9 promoter act: qHTS Assay for Rab9 Promoter Activators; Huh7 Rab9 promoter-luciferase reporter, luminescence, 24 h; actives 2.8% (n = 320,000); Potency, µM (titrated, usually from 9.22 µM), inactives show at the highest dose activation, negative = inhibition, usual class: activators; AID 485297, 2010; note: % of control where 0% means no effect; nearly all actives have a fitted effect of over 60% in size
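Measured in stably transfected Huh7 cells bearing a Rab9 promoter–luciferase construct: 24 h compound treatment at 37 °C, followed by luminescence detection.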
ELG1 genotoxic: qHTS screen for small molecules that induce genotoxicity in human embryonic kidney (HEK293T) cells expressing luciferase-tagged ELG1. HEK293T ELG1-luciferase reporter, luminescence, 16 h. Potency, µM (highest dose often 46 µM), for the others: at the top dose activity change, positive = activation, most hits filed as activators. actives 1.3% (n = 330,000). AID 504466, 2011; note: % of control where 0% means no effect; nearly all actives have a fitted effect of over 60% in size
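HEK293T cells expressing luciferase-tagged ELG1 were exposed to compound or DMSO vehicle for 16 hr at 37 °C and 5% CO2. Luciferase activity was then measured with ONE-Glo after 30 min at room temperature.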
An asterisk follows results filed as active; ? = inconclusive; nt = no result given. An excerpt weighted towards active compounds, which were near 9.2% of everything screened. Calls come from the whole dose curve; as a rule, active = well fitted curve in the direction sought with a large enough effect; inconclusive = small, poorly fitted or top-dose-only effect, or another doubt; inactive = no such curve, though single readings can be large; an effect the other way counts as inactive or inconclusive. Potency is the fitted concentration of half-maximal effect.

SMILES | NPC1 promoter act | ELG1 repair inh | SMN2 splice up | FLuc modulator | Rab9 promoter act | ELG1 genotoxic
Cc1ccc(OCc2nnc(SCC(=O)Nc3ccccc3C(C)C)o2)cc1 | nt | nt | nt | -13.6% | nt | nt
COc1cccc(/C=C2\Oc3ccc(O)cc3C2=O)c1O | ? | ? | nt | 3.38µM* | ? | ?
Cc1ccc(NC(=O)CN2C(=O)CC(c3ccc(F)cc3)=Nc3ccccc32)cc1F | nt | nt | nt | -6.2% | nt | nt
Cc1cccc(-c2noc(-c3ccccc3C(=O)NCC3CCCO3)n2)c1 (stereo unspecified) | ? | ? | 10.8% | 10.7µM* | 15.2% | 1.3%
Cc1ccc(S(=O)(=O)N[C@H](C(=O)OCn2nnc3ccccc3c2=O)C(C)C)cc1 | 0.3% | 20.6µM* | -44.8% | 0.7% | -5.5% | -8.1%
CC(C)(C)c1ccc(OCCC(=O)NNC(=O)c2ccccc2)cc1 | 0.6% | 1.2% | nt | 12.7% | -1.3% | 0.3%
CCc1ccc(CNC(=O)C2CCN(S(=O)(=O)N3CCC(C)CC3)CC2)cc1 | -3.6% | -0.6% | nt | 0.1% | -2.1% | -6.4%
O=C(Nc1ccc2c(c1)OCCO2)c1cccc(S(=O)(=O)N2CCCCC2)c1 | -2.0% | 5.4% | -10.1% | ? | -5.9% | 9.4%
O=C(Nc1ccncc1)c1ccccc1F | -2.7% | 10.3µM* | -8.8% | -2.1% | -1.3% | -10.7%
CCc1ccc(S(=O)(=O)c2cn(CC(=O)Nc3ccc(F)c(Cl)c3)c3ccccc3c2=O)cc1 | nt | nt | -12.9% | -2.6% | nt | nt
CC(=O)n1nc(-c2cccnc2)nc1NCc1ccc(F)cc1 | nt | nt | 5.2% | -0.4% | nt | nt
Cc1nn(Cc2c(Cl)cccc2Cl)c(C)c1NC(=O)c1cc(C(C)C)on1 | 1.0% | ? | 3.55µM* | -0.6% | 0.0% | -4.1%
COc1ccc(-c2cc(C(=O)N/N=C/c3ccc4c(c3)OCO4)c3ccccc3n2)c(OC)c1 | -2.6% | ? | 349.1% | ? | -8.8% | 0.8%
COc1ccc(/C=N/N=C2/SCC(=O)N2Cc2ccccc2)cc1 | 3.55µM* | ? | nt | 4.78µM* | 1.26µM* | ?
Cc1ccc(S(=O)(=O)c2nc(-c3ccco3)oc2SC(C)c2ccccc2)cc1 (stereo unspecified) | nt | nt | -5.1% | -10.2% | nt | nt
COc1ccccc1NC(=O)c1ccc(S(=O)(=O)N2CCC(C)CC2)cc1 | 0.0% | ? | nt | -0.5% | -5.9% | 0.0%
Oc1ccc(-c2csc(NCc3ccco3)n2)cc1 | 26.4% | ? | 25.4% | 10.7µM* | 27.6% | 18.4µM*
O=c1cc(-c2c(F)c(F)c(F)c(F)c2F)oc2ccccc12 | -32.7% | -10.5% | -4.1% | -2.3% | -16.0% | -12.6%
O=C(O)c1ccccc1C(=O)Nc1cc(-c2ccccc2)[nH]n1 | 0.6% | 19.4% | nt | ? | 6.5% | 1.9%
CCOc1ccc(NC(=O)C(=O)NCCN2CCN(C(=O)c3ccc(C)cc3)CC2)cc1 | -4.1% | 6.0% | nt | 0.4% | -1.0% | -28.1%
O=C(/C=C/Nc1ccc(S(=O)(=O)Nc2ncccn2)cc1)c1cccs1 | -1.9% | 0.3% | nt | -13.3% | 5.5% | 3.6%
Cc1ccc(NC(=O)c2ccc(Cl)cc2Cl)cc1O | ? | ? | nt | 8.49µM* | ? | ?
C=CC[C@@H](Cc1ccc(F)cc1)C(=O)OC[C@H]1CCCN1C(=O)[C@@H](CC=C)CC(=O)N[C@@H](CO)Cc1ccccc1 | nt | -23.6% | nt | nt | nt | -6.7%
c1ccc(-c2cc(N3CCCCC3)ncn2)cc1 | ? | ? | 10µM* | 10.7µM* | 2.82µM* | 14.6µM*
Cc1ccc(NC(=O)COc2ccccc2[N+](=O)[O-])nc1 | 3.16µM* | ? | 2.82µM* | 2.13µM* | 0.794µM* | 0.3%
SMILES | NPC1 promoter act | ELG1 repair inh | SMN2 splice up | FLuc modulator | Rab9 promoter act | ELG1 genotoxic
COC(=O)c1cc(NC(=O)[C@H](CCS(C)(=O)=O)N2Cc3ccccc3C2=O)cc(C(=O)OC)c1 | nt | nt | -4.5% | -5.6% | nt | nt
COc1ccc(NC(=O)C2CCC(CNS(=O)(=O)c3csc(C(N)=O)c3)CC2)cc1 (stereo unspecified) | nt | nt | nt | -4.6% | nt | nt
Cc1c(-c2nc(N)nc(Nc3ccccc3)n2)oc2ccccc12 | 1.41µM* | ? | 11.2µM* | 4.78µM* | 2.51µM* | 7.31µM*
CC1(C)CC(=O)C(N=Nc2ccc3ncsc3c2)=C(O)C1 | nt | nt | 7.9% | 19µM* | nt | nt
O=c1c2ccccc2nc(/C=C/c2ccccc2)n1CCc1ccccc1 | 3.3% | 20.6µM* | -38.9% | -14.3% | 0.0% | -13.5%
COc1ccc(C2=CC(c3cccc(C)c3)n3nnnc3N2)cc1 (stereo unspecified) | nt | nt | nt | -7.9% | nt | nt
COc1cccc(NC(=O)Nc2ccc(CC(=O)O)cc2)c1 | -7.1% | 19.0% | -8.2% | 19µM* | 2.2% | 1.1%
O=C(NCc1cccnc1)c1cc(-c2ccccc2)on1 | 28.6% | ? | 15.8µM* | ? | ? | 20.6µM*
N/C(=N\OC(=O)CCC1CCCC1)c1ccc(Br)cc1 | 9.6% | -1.9% | nt | ? | 10.2% | 16.8%
Cc1nnc(NC(=O)c2ccc(S(=O)(=O)C(F)F)cc2)s1 | ? | ? | nt | 5.36µM* | 2.24µM* | ?
COC(=O)c1ccc(NC(=O)Cn2c(=O)nc(-c3ccccc3)c3ccccc32)cc1 | nt | nt | nt | 0.8% | nt | nt
Cc1cccc(NC(=O)c2ccccc2NC(=O)C2CCCCC2)c1C | 1.8% | 7.4% | -1.2% | 16.9µM* | -2.5% | ?
COc1ccc(NC(=O)c2oc3ccccc3c2NC(=O)C2CC2)cc1 | -0.3% | -21.6% | -12.0% | ? | -0.7% | -1.0%
NS(=O)(=O)c1ccc(CCNC(=O)c2cc3ccccc3s2)cc1 | -0.6% | ? | nt | -0.8% | -0.6% | 9.8%
COc1ccc(NC(=O)Cc2coc3cc(C)ccc23)cc1S(=O)(=O)N1CCOCC1 | 13.1% | 2.3% | -5.3% | 15.1µM* | 19.7% | 1.6%
O=C(NN=C1CCN(Cc2ccccc2)CC1)c1cc2ccccc2cc1O | -1.4% | 18.3% | 13.2% | ? | 5.2% | 0.6%
COc1cc(Cl)ccc1OCc1cc(C(=O)NCc2cc(C(C)C)no2)no1 | ? | ? | nt | 9.53µM* | 1.26µM* | ?
COc1ccc(C(=O)Nc2nc3ccccc3s2)cc1OC | 1.3% | ? | nt | -3.2% | -1.9% | 2.5%
